The text below walks through data of PubChem BioAssay (NCATS).

Experiment [1] concerns Zika virus NS2B-NS3 protease. Nature of the experiment: Primary screen GU AMC qHTS for Zika virus inhibitors (AID 1347154).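 Also: 0% = no-inhibitor control and -100% = no-enzyme control; nearly all actives have a fitted effect of over 70% in size.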 The gist of the method: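 Unlinked Zika NS2B hydrophilic domain–NS3 protease complex at 25 nM in 10 mM Tris-HCl pH 8.0, 0.01% Tween 20, with an AMC peptide substrate. Fluorescence change (340/450 nm) over 15 min at room temperature, normalized to controls, fitted to 4-parameter Hill.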

Experiment [2] can be described thus: qHTS to identify inhibitors of the type 1 interferon - major histocompatibility complex class I in skeletal muscle: primary screen against the NCATS Mechanism Interrogation Plate v5.0 (MIPE) Libary (AID 1347411).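 Also: plate controls were vehicle for no effect and reference inhibitor for full effect; nearly all actives have a fitted effect of over 65% in size.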 The gist of the method: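 Luminescence from HiBiT-tagged endogenous HLA-B*08:01 served as the MHC class I read-out. CRISPR-engineered C25cl48 human myoblasts received 4.0 ng/ml IFN-beta plus compound for 24 hrs, with an 11-point, 1:3 series topping at 46 uM final.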
In general terms: Quantitative high-throughput screening tests each substance at several concentrations.

Experiment [3] in a line: Primary qHTS for inhibitors of nuclear receptor binding SET domain protein 2 (NSD2) in an isogenic RCH-ACV NSD2 p.E1099K mutant (9B) (AID 1645876). Also: potency is read from the fitted curve at half-maximal effect; nearly all actives have a fitted effect of over 70% in size.
Experiment [4] in a line: Primary qHTS for inhibitors of nuclear receptor binding SET domain protein 2 (NSD2) in an RCH-ACV wild type WT cells (2C) (AID 1645877). Also: potency is read from the fitted curve at half-maximal effect; nearly all actives have a fitted effect of over 70% in size.
Experiment [5] addresses Glutathione peroxidase 1 (Homo sapiens) (UniProt P07203). In words: Primary qHTS Assay for Inhibitors of Recombinant Selenoprotein Glutathione Peroxidase 1 (GPX1) (AID 1845191). Also: nearly all actives have a fitted effect of over 65% in size. The gist of the method: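 GR-coupled assay: compounds preincubated 30 min at room temperature with GPX1, then reaction started with CHP; final 10 nM GPX1, 1 mM GSH, 0.5 mM CHP, 0.5 mM NADPH, 100 nM GR, 0.01% BSA, pH 7.5 Tris buffer. NADPH fluorescence (340/450 nm) read at 0 and 15 min.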

Experiment [6] is described as follows: qHTS drug screen for cell cycle checkpoint inhibitors in PARPi-resistant BRCA-mutant ovarian cancer cell lines. (AID 1963452; calls by dose curve). The settings on record: PEO1/OlaR viability, CellTiter-Glo luminescence, 96 h, stronger effect = lower value. The gist of the method:
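PEO1, PEO4 and PEO1/OlaR ovarian cancer cells, 600 per well, exposed 96 h at 37C to a dilution series. Viability read by CellTiter-Glo luminescence, normalized to DMSO and empty wells; activity summarized as Z-AUC.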

SMILES strings stand for the structures. Inconclusive results are not listed. The source made the active and inactive calls. Unless noted, calls follow the shape of the dose curve; as a rule, active = well fitted curve in the direction sought with a large enough effect; inconclusive = small, poorly fitted or top-dose-only effect, or another doubt; inactive = no such curve, though single readings can be large; an effect the other way counts as inactive or inconclusive.

Sequence of Glutathione peroxidase 1 (Homo sapiens) (P07203 whole entry, looked up): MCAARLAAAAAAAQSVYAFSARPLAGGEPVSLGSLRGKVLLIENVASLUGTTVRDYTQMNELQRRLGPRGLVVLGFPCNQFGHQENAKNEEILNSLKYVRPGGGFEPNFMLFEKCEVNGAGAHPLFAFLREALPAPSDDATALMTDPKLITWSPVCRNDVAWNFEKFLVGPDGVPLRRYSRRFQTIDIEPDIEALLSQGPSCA

With `COc1ccc(S(=O)(=O)N(CCO)c2ccccc2CN(C)C/C=C/c2ccc(Cl)cc2)cc1`, the Potency result in experiment [1], in experiment [2] and in experiment [5] was “inactive” each time. In addition, the Potency in experiment [3] is 7.42 µM (active); in experiment [4], 8.33 µM (active). For the same molecule, the Z-AUC in experiment [6] was -0.289 (inactive); in experiment [6] (measured here: PEO1 parental Z-AUC) it was -0.166; in experiment [6] (measured here: PEO4 Z-AUC), 0.482.
